# Measured values taken from the supplement of paper PMC7366291.
# Where a name gives a salt, the structure may show the parent alone. ± gives the standard deviation or the standard deviation of the averaged measurements.
# Assays:
# Settings in all cases: 25 µM; exposure: 24-48 hpf
# [1] = test system: Danio rerio Tg(wt1b:EGFP) embryo, pronephros; assay: glomerular separation, fold change vs DMSO control; higher = glomeruli further apart (abnormal)
# Summary of the method: (§1)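 Dechorionated Tg(wt1b:EGFP) zebrafish embryos were treated with 25 μM compound in 0.5% DMSO, in HEPES-buffered E3 with 0.003% PTU, from 24 to 48 hpf at 28.5°C. On maximum projections of dorsal pronephros images, 16 hand-placed reference points in Fiji gave distances and angles, and values more than 2 SD from the feature mean were left out. Results are fold changes over the mean of same-day DMSO-treated embryos.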
# [2] = test system: Danio rerio Tg(wt1b:EGFP) embryo, pronephros; assay: glomerular width (mean of left and right), fold change vs DMSO control; higher = wider glomerulus
# Summary of the method: as §1
# [3] = test system: Danio rerio Tg(wt1b:EGFP) embryo, pronephros; assay: fraction of imaged embryos annotated as normal kidney; higher = less nephrotoxic; extreme values may be limits of the assay
# Summary of the method: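 Dechorionated Tg(wt1b:EGFP) zebrafish embryos were exposed in 12-well plates to 25 μM compound in 0.5% DMSO, 5 mM HEPES-buffered E3 with 0.003% PTU, from 24 to 48 hpf at 28.5°C. Tricaine-anaesthetised larvae were oriented dorsally in agarose-filled 96-well plates, and pronephroi were imaged by widefield fluorescence (470 nm, 10 z-slices). Each embryo was manually annotated from maximum projections. The read-out is the fraction of embryos per treatment assigned to the normal-kidney category.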
# [4] = test system: Danio rerio Tg(wt1b:EGFP) embryo, pronephros; assay: pronephric angle neck segment to proximal convoluted tubule (mean of left and right), fold change vs DMSO control; higher = larger pronephric angle
# Summary of the method: as §1
SMILES,glomerular separation [1],glomerular width [2],fraction of imaged embryos annotated as normal kidney [3],pronephric angle neck segment [4]
CC1(C)O[C@@H]2C[C@H]3[C@@H]4CCC5=CC(=O)CC[C@]5(C)[C@@]4(F)[C@@H](O)C[C@]3(C)[C@]2(C(=O)CCl)O1 [Halcinonide],2.01 ± 0.91,1.18 ± 0.014,0.333,1.14 ± 0.043
COC(=O)C1=C(C#N)NC(C)=C(C(=O)OC(C)C)C1c1cccc([N+](=O)[O-])c1 (configuration not stated) [Nilvadipine],4.44 ± 1.4,0.7 ± 0.04,0.167,1.09 ± 0.17
CO[C@@H]1[C@@H](O[C@@H]2O[C@H](C)[C@@H](O[C@H]3C[C@@](C)(O)[C@@H](OC(=O)CC(C)C)[C@H](C)O3)[C@H](N(C)C)[C@H]2O)[C@@H](CC=O)C[C@@H](C)[C@@H](O)/C=C/C=C/C[C@@H](C)OC(=O)C[C@H]1OC(C)=O [Josamycin],1.16 ± 0.39,1.13 ± 0.093,0.909,1.0423 ± 0.00028
Cc1cc(NC(=O)C2=C(O)c3ccccc3S(=O)(=O)N2C)no1 [Isoxicam],1.19 ± 0.55,1.04 ± 0.034,0.917,1.02 ± 0.036
CN(C/C=C/C#CC(C)(C)C)Cc1cccc2ccccc12 [Terbinafine],1.03 ± 0.34,1 ± 0.012,1,1.01 ± 0.025
"CN1[C@@H]2CC[C@H]1C[C@@H](OC(=O)C(O)c1ccccc1)C2 (mixture of isomers) [Homatropine hydrobromide (R,S)]",0.957 ± 0.29,1.06 ± 0.015,0.75,0.9643 ± 0.0018
Cn1c(=O)c2c(ncn2CC(O)CO)n(C)c1=O (configuration not stated) [Diprophylline],0.977 ± 0.2,0.966 ± 0.01,0.667,1.05 ± 0.051
Nc1c2ccccc2nc2ccccc12 [Aminacrine],0.947 ± 0.57,1.01 ± 0.055,1,0.996 ± 0.028
